About 79,000 compounds went through this panel and 15% of them were active in at least one assay; those are over-represented in the sample as a whole. Calls of active or inactive are those of the source. No stated cut-off is given here; in the data, active means growth inhibition above about 70%; inactive means the rest.
Legend:
[1] = NCI Yeast Anticancer Drug Screen. Data for the rad52 strain (AID 147);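 further: 0% = growth of vehicle-treated control cultures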; conditions: S. cerevisiae rad52 mutant growth inhibition, hits give high values
Method in brief: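 Screen used a yeast mutant impaired in DNA repair. After compound exposure, growth was measured. Values reflect inhibition compared with vehicle-treated cells.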

[2] = NCI Yeast Anticancer Drug Screen. Data for the wt1 strain (AID 149);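 further: 0% = growth of vehicle-treated wt1 cultures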; conditions: S. cerevisiae wt1 strain (SPY 50644) growth inhibition, hits give high values
Method in brief: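 Measured: growth of wt1 yeast under compound versus vehicle treatment, reported as inhibition.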

[3] = NCI Yeast Anticancer Drug Screen. Data for the rad50EPP+ strain (AID 151);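 further: 0% = growth of vehicle-treated control cultures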; conditions: S. cerevisiae rad50 mutant strain, hits give high values
Method in brief: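 Exposing the rad50EPP+ strain to each compound, growth was compared with vehicle-only cultures to give inhibition.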

[4] = NCI Yeast Anticancer Drug Screen. Data for the mgt1 strain (AID 153); conditions: S. cerevisiae mgt1 mutant growth inhibition, hits give high values
Method in brief: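 Genetically defined yeast (mgt1) treated with compound; inhibition of growth expressed against vehicle-treated controls.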

[5] = NCI Yeast Anticancer Drug Screen. Data for the rad50 strain (AID 155);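 further: 0% = growth of vehicle-only cultures of the same strain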; conditions: S. cerevisiae rad50 strain growth inhibition, hits give high values
Method in brief: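 Growth of the mutant yeast was measured after compound exposure and referenced to vehicle-treated cultures.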

[6] = NCI Yeast Anticancer Drug Screen. Data for the mec2-1 strain (AID 157); conditions: S. cerevisiae mec2-1 strain, hits give high values
Method in brief: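 Readout is yeast growth inhibition, normalised to vehicle-treated controls, in the mec2-1 strain exposed to compound.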

[7] = NCI Yeast Anticancer Drug Screen. Data for the rad14 strain (AID 159);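 further: 0% = growth of vehicle-treated control cultures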; conditions: S. cerevisiae rad14 strain growth inhibition, hits give high values
Method in brief: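 Here, inhibition of yeast growth was measured after compound exposure, using a strain with a genetic defect in DNA damage repair and vehicle-treated cultures as the reference.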

[8] = NCI Yeast Anticancer Drug Screen. Data for the sgs1 mgt1 strain (AID 161);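 further: 0% = growth of cultures given vehicle only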; conditions: S. cerevisiae sgs1 mgt1 strain, hits give high values
Method in brief: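 Compounds are added to genetically altered yeast, and growth is compared with cultures given vehicle alone to give percent inhibition.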

[9] = NCI Yeast Anticancer Drug Screen. Data for the CLN2oe strain (AID 163);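 further: 0% = growth of vehicle-only control cultures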; conditions: S. cerevisiae CLN2oe strain, hits give high values
Method in brief: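 Values reflect how much compound exposure reduced yeast growth, referenced to vehicle-exposed cells. Assay organism is a strain with a defined genetic change affecting cell-cycle control.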

[10] = NCI Yeast Anticancer Drug Screen. Data for the cln2 rad14 strain (AID 165);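 further: 0% = growth equal to vehicle treated cultures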; conditions: S. cerevisiae cln2 rad14 strain, hits give high values
Method in brief: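 Relative to vehicle controls, growth inhibition of compound-treated cln2 rad14 yeast was recorded.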

[11] = NCI Yeast Anticancer Drug Screen. Data for the bub3 strain (AID 167); conditions: S. cerevisiae bub3 mutant strain, hits give high values
Method in brief: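 Whole-cell yeast assay. The mutant strain was incubated with compounds, and growth inhibition was determined by comparison with vehicle-treated cells.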

[12] = NCI Yeast Anticancer Drug Screen. Data for the wt2 strain (AID 169);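 further: 0% = growth of vehicle-treated yeast cultures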; conditions: S. cerevisiae wt2 strain growth inhibition, hits give high values
Method in brief: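 Values express reduction in yeast growth under compound treatment, referenced to vehicle-treated cells.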

[13] = NCI Yeast Anticancer Drug Screen. Data for the mlh1 strain (AID 171);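 further: 0% = growth of vehicle-treated control cultures of the same strain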; conditions: S. cerevisiae mlh1 strain growth inhibition, hits give high values
Method in brief: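 Steps: expose the defined-mutant yeast strain to compound; expose a parallel culture to vehicle; measure growth; express compound effect as inhibition relative to the vehicle culture.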

[14] = NCI Yeast Anticancer Drug Screen. Data for the sgs1 strain (AID 173);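 further: 0% = growth of vehicle-only control cultures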; conditions: S. cerevisiae sgs1 mutant, hits give high values
Method in brief: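 Treat defined-mutant yeast with compound; measure growth; calculate inhibition relative to vehicle-treated cells.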

[15] = NCI Yeast Anticancer Drug Screen. Data for the mlh1 rad18 strain (AID 175); conditions: S. cerevisiae mlh1 rad18 strain growth inhibition, hits give high values
Method in brief: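 Test agents were incubated with a yeast strain of defined genotype (DNA damage repair defect). Inhibition of growth was derived by comparison with vehicle-exposed cultures.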

[16] = NCI Yeast Anticancer Drug Screen. Data for the rad18 strain (AID 177); conditions: S. cerevisiae rad18 mutant growth inhibition, hits give high values
Method in brief: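 A genetically defined yeast mutant impaired in DNA damage repair was treated with test compounds, then its growth was measured against cultures receiving vehicle alone.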

[17] = at 5.0 µM (retest, dose inferred, filed as 0.5)
[18] = at 50.0 µM (retest, dose inferred, filed as 5.0)

Measured: growth inhibition

Cn1c2ccccc2c(=O)c2cc(NC(=O)CCCCC(=O)Nc3ccc4c(c3)c(=O)c3ccccc3n4C)ccc21
active: [1]; at 33.0 µM 76% | [1]; at 100.0 µM 87% | [3]; at 100.0 µM 80% | [5]; at 33.0 µM 76% | [5]; [18] 82% | [5]; at 50.0 µM 80.5% | [5]; at 100.0 µM 78% | [16]; at 100.0 µM 79%
inactive: [1]; at 1.2 µM 0% | [1]; at 3.7 µM 6% | [1]; at 11.0 µM 35% | [2]; at 1.2 µM 4% | [2]; at 3.7 µM -4% | [2]; at 11.0 µM -1% | [2]; at 33.0 µM 4% | [2]; at 100.0 µM 20% | [3]; at 1.2 µM -1% | [3]; at 3.7 µM 4% | [3]; at 11.0 µM 14% | [3]; at 33.0 µM 55% | [4]; at 1.2 µM 1% | [4]; at 3.7 µM 6% | [4]; at 11.0 µM -9% | [4]; at 33.0 µM -3% | [4]; at 100.0 µM 46% | [5]; at 1.2 µM 0% | [5]; at 3.7 µM 11% | [5]; [17] 9% | [5]; at 11.0 µM 41% | [6]; at 1.2 µM -5% | [6]; at 3.7 µM -2% | [6]; [17] -7% | [6]; at 11.0 µM 2% | [6]; at 33.0 µM 13% | [6]; [18] 6% | [6]; at 50.0 µM 12.4% | [6]; at 100.0 µM 47% | [7]; at 1.2 µM -1% | [7]; at 3.7 µM 3% | [7]; at 11.0 µM 3% | [7]; at 33.0 µM 17% | [7]; at 100.0 µM 58% | [8]; [17] -4% | [8]; [18] 16% | [8]; at 50.0 µM -1.45% | [9]; at 1.2 µM -6% | [9]; at 3.7 µM -4% | [9]; at 11.0 µM -8% | [9]; at 33.0 µM 3% | [9]; at 100.0 µM 27% | [10]; [17] -1% | [10]; [18] 5% | [10]; at 50.0 µM -12.1% | [11]; at 1.2 µM -4% | [11]; at 3.7 µM -5% | [11]; [17] 1% | [11]; at 11.0 µM -5% | [11]; at 33.0 µM -3% | [11]; [18] 10% | [11]; at 50.0 µM -22.2% | [11]; at 100.0 µM 19% | [12]; at 1.2 µM -3% | [12]; at 3.7 µM -2% | [12]; at 11.0 µM -1% | [12]; at 33.0 µM 10% | [12]; at 100.0 µM 40% | [13]; at 1.2 µM 0% | [13]; at 3.7 µM 2% | [13]; at 11.0 µM 3% | [13]; at 33.0 µM 24% | [13]; at 100.0 µM 66% | [14]; at 1.2 µM -5% | [14]; at 3.7 µM -6% | [14]; at 11.0 µM -6% | [14]; at 33.0 µM 4% | [14]; at 100.0 µM 49% | [15]; [17] 9% | [15]; [18] 9% | [15]; at 50.0 µM 62.8% | [16]; at 1.2 µM 1% | [16]; at 3.7 µM 0% | [16]; at 11.0 µM 3% | [16]; at 33.0 µM 49%
